Data published in PubChem BioAssay (NCI).
“And” between values parts separate entries of the source, which are not always exact repeats. Equal entries are not always repeated. About 83,000 compounds went through this panel and 20% of them were active in at least one assay; those are over-represented in the sample as a whole.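 For each line, cells grew in 96-well plates with the test compound present at a single concentration for 48 hours.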 The source made the active and inactive calls.

system: ACHN renal; assay: NCI-60 one-dose screen, 48 h (100 = growth as untreated, 0 = no growth, -100 = all killed); conditions: 10 µM unless noted
Method: Growth inhibition of the ACHN human tumor cell line is measured as a screen for anti-cancer activity. Cells are grown in 96 well plates and exposed to the test compound for 48 hours. Compounds are tested at a single concentration, which is 10^-5 M for most compounds. The reported endpoint is percent growth (GI% or GIPRCNT), where numbers from 0 - 100% represent growth inhibition, and numbers from -100% - 0 represent cell death. For example, a value of 40 represents 60% growth inhibition. A value of 0 means no net growth occurred over the course of the experiment. A value of -40 indicates 40% of cells at the beginning of the experiment died by the end of the experiment. A value of -100 means all cells are dead at the end of the experiment.
NCI-60 Human Tumor Cell Lines Screen was performed using the standard one-dose NCI protocol, which is described in more detail at https://dtp.cancer.gov/discovery_development/nci-60/default.htm.
Compounds with GIPRCNT values below 10 were considered active. Activity score was based on GIPRCNT using the following formula: […]
Score is 0 for GIPRCNT values of 100 or above, 50 for GIPRCNT values of 0, and 100 for GIPRCNT values of -100.

Compound | growth
COc1ccc2c(c1)c(-c1nc(-c3c[nH]c4ncccc34)cs1)cn2CCCCN1CCOCC1 | 17.1% (inactive)
c1ccc2c(c1)O[As](O[As]1Oc3ccccc3O1)O2 | 59.3% (inactive)
Oc1cc(Cl)ccc1Oc1ccc(Cl)cc1Cl | 7.4% (active)
CC[C@H](C)[C@H](NC(=O)CN(C)C)C(=O)N(C)[C@H](C[C@@H](OC(C)=O)c1nc(C(=O)NC23C4C5C2C2C3C4C52C(=O)OC)cs1)C(C)C (stereo not given in full) | 42.6% (inactive)
CN(C)[C@@H]1C(=O)C(C(N)=O)=C(O)[C@@]2(O)C(=O)C3=C(O)c4c(O)ccc(Cl)c4[C@@](C)(O)[C@H]3C[C@@H]12 | 70.9% (inactive) and 94.4% (inactive)
COc1ccc(CN)cc1OC | 103% (inactive) and 95.9% (inactive)
CC1(C)N=C(N)N=C(N)N1c1ccc(CCC(=O)Nc2ccc(S(=O)(=O)F)cc2)cc1 | 64.5% (inactive)
COC1C(O)CC(OC2CC(Oc3cc4cc5c(c(O)c4c(O)c3C)C(=O)[C@@H](OC3CC(OC4CC(OC6CC(C)(O)C(OC(C)=O)C(C)O6)C(O)C(C)O4)C(O)C(C)O3)[C@H]([C@H](OC)C(=O)[C@@H](O)[C@@H](C)O)C5)OC(C)C2OC(C)=O)OC1C (stereo not given in full) | 2.04% (active)
Cc1cc(Br)c([N+](=O)[O-])cc1[N+](=O)[O-] | 106% (inactive)
COc1cc2c(cc1OC)[C@@H]1C(=O)c3ccc4c(c3O[C@@H]1CO2)C[C@H](C(C)C)O4 | 59.3% (inactive)
CCC1CCC(=O)O1 (stereo not given) | 105% (inactive) and 109% (inactive)
COc1ccc(O)c2c(=O)c3c(OC)cc4c(c3oc12)[C@@H]1C=CO[C@@H]1O4 | 5.59% (active)
COc1cc(-c2ccc(N)c(OC)c2)ccc1N | 100% (inactive)
CC(=O)Cc1ccc2c(c1)OCO2 | 108% (inactive)
O=[N+]([O-])c1cc(Br)c(O)c(Br)c1 | 118% (inactive)
CC1=C(C)C(=O)O[C@@H]([C@](C)(O)[C@]2(O)CC[C@@]3(O)[C@@H]4C[C@H]5O[C@]56CC=CC(=O)[C@]6(C)[C@H]4CC[C@]23C)C1 | -72.4% (active)
CC1=CC(=O)CCC12CCOC2=O (stereo not given) | 101% (inactive)
C/C=C(/C)C(=O)O[C@H]1CC[C@@]2(C)[C@@H]3CC[C@H]4[C@]5(O)C[C@H](O)[C@@]6(O)[C@@H](CN7C[C@@H](C)CC[C@H]7[C@@]6(C)O)[C@]5(O)C[C@@]42O[C@@]13O | 113% (inactive)
CCCCCCCCCCCCCCCC[N+](C)(C)Cc1ccccc1 | 55.1% (inactive) and 23.4% (inactive)
Nc1ccc2c(c1)Cc1cc(N)ccc1-2 | 97% (inactive)

Compound | growth
CCC1(NC(=O)c2cc(F)c(F)c(F)c2F)C(=O)NC(=O)N(C(C)C)C1=O (stereo not given) | 96.6% (inactive)
ClCc1ccc(Cl)c(Cl)c1 | 96.8% (inactive)
O=C(O)C1C(C(=O)O)C2(Cl)C(Cl)=C(Cl)C1(Cl)C2(Cl)Cl (stereo not given) | 99.9% (inactive)
C[C@]12CC[C@H]3[C@@H](C[C@@H]4SC(Nc5cccc(F)c5)=N[C@@]45CC(=O)CC[C@]35C)[C@@H]1CCC2=O | 1.56% (active)
C=C1C(=O)OC2CC3(C)OC3C3OC3C3=CC(OC3=O)C12 (stereo not given) | -5.94% (active) and -29% (active)
CC[C@H](C)[C@H](NC(=O)c1cnccn1)C(=O)N(C)[C@H](C[C@@H](OC(C)=O)c1nc(C(=O)N[C@@H](Cc2ccccc2)C[C@H](C)C(=O)OC)cs1)C(C)C | 45.3% (inactive)
COC12CC3C4=CCOC5CC(=O)N6c7ccccc7C1(CCN2C4)C6C53 (stereo not given) | 113% (inactive)
CC[CH2][Sn]([Cl])([Cl])[CH2]CC.Oc1ccccc1C=NCCN=Cc1ccccc1O | 47.8% (inactive) and 29.3% (inactive)
O=C(NC1=NCC[Se]1)c1ccccc1O | 79.8% (inactive)
Cc1c(C)c(N)c(C)c(C)c1N | -8.61% (active)
CN1CCN(c2ccc(Cl)cc2)CC1 | -11.9% (active)
O=C(NCCCN1CC1)Nc1cccc2ccccc12 | 93% (inactive) and 87.6% (inactive)
CC1=CC(=Nc2ccc(N(CCCl)CCCl)cc2)C=C(C)C1=O | -1.94% (active)
CC1OC(=O)C(C(C)C)NC(=O)C(C(C)C)OC(=O)C(C(C)C)NC(=O)C(C)OC(=O)C(C(C)C)NC(=O)C(C(C)C)OC(=O)C(C(C)C)NC(=O)C(C)OC(=O)C(C(C)C)NC(=O)C(C(C)C)OC(=O)C(C(C)C)NC1=O (stereo not given) | -16.5% (active)
O=C1c2ccccc2C(=O)N1N1CC1c1ccccc1 (stereo not given) | 104% (inactive)
c1ccc2c(c1)sc1ccccc12 | 89.6% (inactive)
CC[C@H](C)[C@H](NC(=O)[C@H]1CCCCN1C)C(=O)N(C)[C@H](C[C@@H](OC(C)=O)c1cccc(C(=O)N[C@@H](Cc2ccccc2)C[C@H](C)C(=O)OC)n1)C(C)C | 24.6% (inactive)
CO[C@@H]([CH2][Hg][O]C(=O)c1ccccc1)[C@@H]([CH2][Hg][O]C(=O)c1ccccc1)OC | 99% (inactive)
CN1CCc2cc3c(cc2C1O)OCO3 (stereo not given) | 100% (inactive) and 101% (inactive)
Cc1cc(N(CCCl)CCCl)ccc1/C=N\NC(=O)c1cccnc1 | 72.6% (inactive) and 84% (inactive)
